HttQ103 aggreg = qHTS Multiplex Assay to Identify Dual Action Probes in a Cell Model of Huntington: Aggregate Formation (GFP) | Potency, µM (top dose mostly 46.1 µM), inactives show at the top dose activity change, negative = inhibition, hits mostly inhibitors | 1.1% of 220,000 active | AID 1688, 2009 | PC12 HttQ103-GFP aggregates, Acumen cytometry, 40 h; further: on the % scale 0 is the no-effect control and ±100 the full control effect; nearly all actives have a fitted effect of over 60% in size
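PC12 cells with ecdysone-inducible HTT exon1 Q103-GFP, induced by 100 nM tebufenozide, given compounds in a concentration series. GFP aggregates (1–25 um, 6 SD above background) counted in lysates by laser-scanning cytometry, 488 nm excitation.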
Epigenetic derep = Quantitative High-Throughput Screen for Regulators of Epigenetic Control; 0.2% of 280,000 active; Potency, µM (series often up to 53.9 µM), inactives show at the top dose GFP activation, hits mostly activators; murine LDR cells, GFP reporter derepression, 30 h; further: % of control where 0% means no effect; nearly all actives have a fitted effect of over 60% in size
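In this reporter-derepression format, murine cells bearing a silenced integrated CMV-GFP locus incubate with test compound (30 h, 37 C), then are washed and imaged; fluorescent objects of 20–120 um count as induced cells.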
LMNA splice mod = qHTS Assay for Modulators of Lamin A Splicing; Potency, µM (doses to about 46.1 µM), for inactives: at the highest dose ratio change, negative = inhibition, most hits filed as inhibitors; HeLa LMNA splicing GFP/RFP minigene ratio, 48 h; 0.01% of 200,000 active; active means well fitted inhibition curve with a large enough effect in the signal ratio, with a control signal flat, not every such curve was filed as active; inconclusive means small, poorly fitted or top-dose-only effect, or effect the other way, or a change in a side signal; the % refers to the signal ratio; further: on the % scale 0 is the no-effect control and ±100 the full control effect
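Read-out is the ratio of GFP to DsRed2 object intensity, acquired by 488 nm laser-scanning cytometry on HeLa lamin A-EGFP minigene reporter cells. Compound incubation 48 hrs at 37 °C in Opti-MEM with 2% FBS; DMSO 0.5% final.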
HTT cytoprotect = qHTS Multiplex Assay to Identify Dual Action Probes in a Cell Model of Huntington: Cytoprotection (ATP) | PC12 HTT-Q103 induced, cytoprotection, ATP luminescence, 40 h | Potency, µM (doses to about 56.4 µM), inactives show cytoprotection (ATP increase), actives largely listed as activators | 0.14% of 230,000 active; further: % of control where 0% means no effect; nearly all actives have a fitted effect of over 45% in size
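Huntington model: PC12 line, ecdysone-inducible HTTQ103 exon1–GFP, tebufenozide 100 nM. Test articles in a dose series. Endpoint luminescence from cellular ATP.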
NPSR antag = qHTS Assay for Antagonists of the Neuropeptide S Receptor: cAMP Signal Transduction | Q6W5P4 | CHO-NPSR cells, cAMP TR-FRET, antagonist mode | Potency, µM (doses to about 38.3 µM), for inactives: at the top dose activity change, negative = inhibition, actives largely listed as inhibitors | 1% of 220,000 active | AID 1461, 2008; further: on the % scale 0 is the no-effect control and ±100 the full control effect; nearly all actives have a fitted effect of over 50% in size
Target sequence (Q6W5P4 whole entry, looked up): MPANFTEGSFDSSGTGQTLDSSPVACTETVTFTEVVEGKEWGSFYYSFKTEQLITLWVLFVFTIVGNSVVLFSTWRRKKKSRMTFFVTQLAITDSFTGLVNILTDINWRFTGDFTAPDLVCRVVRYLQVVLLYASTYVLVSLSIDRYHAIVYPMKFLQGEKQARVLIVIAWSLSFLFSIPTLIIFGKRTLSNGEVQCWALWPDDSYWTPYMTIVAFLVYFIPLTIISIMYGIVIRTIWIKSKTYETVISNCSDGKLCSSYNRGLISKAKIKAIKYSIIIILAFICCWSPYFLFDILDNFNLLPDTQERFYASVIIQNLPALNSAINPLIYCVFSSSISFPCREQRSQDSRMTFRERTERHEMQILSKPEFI
Starred values were filed as active, the others as inactive; ? = inconclusive; nt = not tested or not shown; [ ] = dose if it differs, or a comment. This is a sample that favours compounds with a hit; in the whole collection about 1.5% have one here. Unless noted, the call rests on the fitted dose curve; in most records, active means well fitted curve in the direction sought with a large enough effect; inconclusive means small, poorly fitted or top-dose-only effect, or another doubt; inactive means no such curve, though single readings can be large; an effect the other way counts as inactive or inconclusive. Potency means the concentration at half of the fitted maximal effect.

SMILES | HttQ103 aggreg | Epigenetic derep | LMNA splice mod | HTT cytoprotect | NPSR antag
O=C1/C(=C\c2cccnc2)SC(=S)N1C1CCS(=O)(=O)C1 (configuration not stated) | ? | -1% | nt | -52% | 3%[46.1 µM]
Cc1cccc(NC(=O)c2ccc(NCCc3ccccc3)c([N+](=O)[O-])c2)c1 | -23% | 18µM* | -12% | -9%[10 µM] | 15%
COCCCNC(=O)CSC1=Nc2ccccc2C2=NC(CCC(=O)NCc3ccccc3OC)C(=O)N12 (configuration not stated) | nt | 0% | 13%[46 µM] | nt | nt
Cc1ccc(-c2ccc(/C=C3\SC(N4CCOCC4)=NC3=O)o2)cc1 | 0% | 3% | ? | 2.8µM* | -31%
COCCn1c(=O)c(-c2ccc(OC)cc2)nc2cnc(N3CCN(C)CC3)nc21 | nt | nt | -7% | -23% | nt
COc1ccc2c(c1)[nH]c1c(N3CCN(Cc4ccc5c(c4)OCO5)CC3)ncnc12 | 8.9µM* | -2% | 12% | -100% | 13µM*
C=CCc1cccc(/C=N/NC(=O)CCCNc2ccc(C)cc2)c1O | ? | 2% | ? | 27%[10 µM] | 3%[46.1 µM]
Cc1ccc2nc(-c3ccccn3)c(Nc3ccccc3C)n2c1 | ? | 0% | 40%[46 µM] | -229% | 13µM*
O=C(COC(=O)c1c2c(nc3ccccc13)CCN(Cc1ccccc1)C2)Nc1c(F)cccc1F | 4% | -5% | ? | -5%[10 µM] | -19%
COC(=O)C=P(c1ccccc1)(c1ccccc1)c1ccccc1 | nt | -1% | nt | -10% | nt
CSc1nc(-c2ccc(C)cc2)nc(C(Cl)Cl)n1 | ? | 0% | ? | -97% | -4%[46.1 µM]
Cc1ccc2nc(-c3cccc(NC(=O)c4cccc5c(Cl)cccc45)c3)oc2c1 | nt | 2% | nt | nt | nt
O=C1C(C2=C(O)c3ccccc3C2=O)=Nc2ccccc21 | -26% | 7.9µM* | ? | -28% | -8%[46.1 µM]
CC1=C(c2ccc(NN=C(C#N)C#N)cc2)NNC(=O)C1 | 13µM* | nt | nt | -52% | nt
Oc1ccc(NCc2ccccc2OCc2ccc(Cl)cc2)cc1 | nt | 1% | nt | nt | nt
CC(C)COCc1ccc(O)c2ncccc12 | 10µM* | ? | nt | -153% | 38%
Cc1ccc(-c2nc(C(Cl)Cl)c3ccccc3n2)cc1 | 0.89µM* | -3% | nt | -80%[10 µM] | ?
CC1(C)CC(=O)C(C=Nc2cccc(/N=C/C3=C(O)CC(C)(C)CC3=O)n2)=C(O)C1 | 0% | 2% | 4% | 4% | ?
CCCCCc1cc(=O)oc2c(C(CCN3CCCCC3)c3cc(OC)c(OC)c(OC)c3)c(OC)cc(OC)c12 (configuration not stated) | -9%[9.22 µM] | -5% | nt | -20%[10 µM] | 10µM*
CCN1CCN(Cc2c(O)ccc3c2O/C(=C\C=C\c2ccccc2)C3=O)CC1 | -11% | 5% | ? | -13%[0.074 µM] | 4µM*
COc1ccc2cc3c(N)c(C(=O)N4CCCC4)sc3nc2c1 | -6% | 0% | 11% | -4% | -19%[46.1 µM]
COc1ccc2cc3c(N)nn(C(=O)c4ccc(F)cc4)c3nc2c1 | 2.8µM* | -1% | nt | -10%[10 µM] | -22%
COc1ccc(N(CC(=O)N/N=C(\C)CCc2ccccc2)S(=O)(=O)c2ccc(C)cc2)cc1 | 11%[9.22 µM] | 2% | nt | 3.5µM* | 11%
COc1ccc(NC(=O)/C(Cl)=C(/Cl)S(=O)(=O)Cc2ccc(C)cc2)cn1 | -1%[9.22 µM] | ? | ? | -152% | 4µM*
Cc1c(NS(=O)(=O)c2ccc3c(c2)OCCO3)cccc1-c1nc2cccnc2s1 | 8.9µM* | -1% | ? | 30%[10 µM] | ?
SMILES | HttQ103 aggreg | Epigenetic derep | LMNA splice mod | HTT cytoprotect | NPSR antag
CC1(C)CC(=O)C2=C(C1)OC1=C(C(=O)CC(C)(C)C1)C2c1ccc(O)cc1O | ? | ? | ? | -87% | 13µM*
CC1(C)CC(N2CCCC2)=CC(=[N+]2CCCC2)C1 | 13% | -3% | ? | -5%[10 µM] | 13%
COc1ccccc1OC(C)C(=O)Nc1ccc(-c2nc3ccccc3s2)cc1 (configuration not stated) | nt | 35µM* | 12%[46 µM] | nt | nt
CC(C)NC[C@@H](O)COc1ccc(COCCOC(C)C)cc1 | nt | 2% | ? | 5% | nt
CC(=O)c1sc2nc(-c3cccs3)ccc2c1N | -2%[9.22 µM] | 0% | 0% | 2% | -3%[46.1 µM]
CCc1ccc(C2N=C(N)Nc3nc4ccccc4n32)cc1 (configuration not stated) | nt | 2% | nt | nt | nt
O=C1CC(Nc2ccccc2)C(=O)N1CCc1ccccc1 (configuration not stated) | -10% | -1% | -1% | 23% | 13%[46.1 µM]
OCc1ccc(O)c2ncccc12 | 10µM* | ? | ? | -62% | 2%[46.1 µM]
O=C1S/C(=C\c2ccc(N3CCOCC3)o2)C(=O)N1Cc1ccc(F)cc1 | 7% | 3.5µM* | ? | -31% | ?
O=S1(=O)C=C(Sc2nnc(-c3ccccc3)o2)c2ccccc21 | 4.5µM* | 2% | ? | -114% | ?
O=[N+]([O-])c1ccc(Sc2n[nH]c(-c3ccc(Cl)cc3Cl)n2)nc1 | ? | 0% | ? | 0.79µM* | -13%[46.1 µM]
Nc1c(-c2ccccc2)nc(Cl)nc1-c1ccccc1 | 15% | -3% | ? | -6% | -9%[46.1 µM]
COc1ccc(OC)c(NC(=O)CN(C)S(=O)(=O)c2ccc(C(=O)N3CCOCC3)s2)c1 | nt | -5% | -1%[46 µM] | nt | nt
CC1(C)O[C@H]2C[C@@H]3[C@H]4CCC5=CC(=O)C=C[C@]5(C)[C@@]4(F)[C@@H](O)C[C@]3(C)[C@]2(C(=O)CO)O1 | 29% | 0% | ? | -55% | nt
NNC(=O)[C@@H](O)[C@H](O)C(=O)NN | nt | nt | nt | -6%[10 µM] | nt
CCOc1ccc(/C=N/NC(=O)C(C)N(c2ccc(OC)cc2)S(C)(=O)=O)cc1OCC (configuration not stated) | -14% | 2% | nt | -9% | 18%
C/C(=N\[N+](C)(C)C)c1ccc(C)c(C)c1 | nt | nt | nt | 21%[10 µM] | nt
CCOC(=O)/C(=N\Nc1ccccc1)S(=O)(=O)c1ccccc1 | -5% | 1% | ? | -10%[10 µM] | -7%[46.1 µM]
O=[N+]([O-])c1ccc(/C=N/NC(=S)Nc2ccc(Cl)cc2Cl)s1 | -6%[9.22 µM] | 22µM* | nt | -18%[10 µM] | -4%
CCCn1c(-c2nonc2N)nc2ccccc21 | 13µM* | -1% | -11% | 3%[10 µM] | 2%[46.1 µM]
CCn1c(NC(C)=O)nc2ccccc21 | -26% | 0% | 7% | 11%[1.9 µM] | -1%[46.1 µM]
CSc1cccc(NC(=S)N(CCCN2CCCC2)Cc2cccn2Cc2ccc(Cl)cc2)c1 | ? | 0% | nt | -36% | 5µM*
CCn1c2ccc(OC)cc2c2nc3ccccc3nc21 | -7% | -2% | -26% | 3%[10 µM] | ?
CC(C)[C@@H]1OC(=O)C=CC=CC=CC=CC=CC[C@@H](O)[C@H](C)[C@@H](O)C[C@H](O)C[C@H](O)C[C@H](O)C[C@H](O)C[C@H](O)C[C@H](O)C=C[C@@H]1C | nt | nt | nt | -4%[10 µM] | nt

Compound activity from PubChem.
